The target in this assay is Neuropilin-1 (Homo sapiens) (UniProt O14786). As to the kind of experiment: blockers of CendR peptide binding to NRP-1 – biochemical, FP and AlphaScreen panel, dose response (AID 651650). As to conditions: NRP-1 b1b2 / RPARPAR peptide binding, FP or AlphaScreen; run 1, at 100 µM (top of the series). (In general: Alpha assays give light when donor and acceptor beads are brought close together.)
Neuropilin-1 (Homo sapiens), sequence (O14786 whole entry, looked up): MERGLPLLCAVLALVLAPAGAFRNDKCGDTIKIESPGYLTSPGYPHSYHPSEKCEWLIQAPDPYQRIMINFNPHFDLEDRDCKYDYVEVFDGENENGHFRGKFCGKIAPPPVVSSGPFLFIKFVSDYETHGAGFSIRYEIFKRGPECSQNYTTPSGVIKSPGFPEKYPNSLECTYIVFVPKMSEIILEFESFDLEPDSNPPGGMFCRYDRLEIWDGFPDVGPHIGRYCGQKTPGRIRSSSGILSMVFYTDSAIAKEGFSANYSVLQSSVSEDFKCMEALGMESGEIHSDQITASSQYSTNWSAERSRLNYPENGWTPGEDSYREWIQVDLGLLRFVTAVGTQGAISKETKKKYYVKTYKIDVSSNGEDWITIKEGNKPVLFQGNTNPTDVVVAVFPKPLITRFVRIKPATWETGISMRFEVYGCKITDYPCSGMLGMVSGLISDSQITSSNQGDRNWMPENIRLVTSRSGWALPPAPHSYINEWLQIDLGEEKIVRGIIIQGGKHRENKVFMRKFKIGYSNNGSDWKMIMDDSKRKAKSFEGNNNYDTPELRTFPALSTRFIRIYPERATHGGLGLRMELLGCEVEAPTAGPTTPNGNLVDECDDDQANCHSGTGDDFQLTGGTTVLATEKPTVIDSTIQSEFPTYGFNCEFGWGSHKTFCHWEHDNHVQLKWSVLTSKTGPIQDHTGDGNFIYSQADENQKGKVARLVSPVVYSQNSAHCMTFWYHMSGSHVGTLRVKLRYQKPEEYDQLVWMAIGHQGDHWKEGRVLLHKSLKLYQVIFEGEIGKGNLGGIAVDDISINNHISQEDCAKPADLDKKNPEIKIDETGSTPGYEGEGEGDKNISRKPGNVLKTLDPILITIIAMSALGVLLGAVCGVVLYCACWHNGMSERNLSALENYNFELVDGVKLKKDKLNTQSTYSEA
For `Cc1ccc(COn2c(-c3ccc(Cl)cc3Cl)nc3ncccc32)cc1`, the inhibition (in general, the relative decrease from the control value, in per cent) came out at 7.33%. For the compound `CCCc1c(C)nc(N2CCN(c3ccccc3OC)CC2)[nH]c1=O`, the inhibition worked out at 37.3%. As for `COc1ccccc1N1CCN(C(=O)C2c3ccccc3Oc3ccccc32)CC1`, the figure is 38.7%. As to `O=C(Cn1ccc(NC(=O)OCc2ccccc2)nc1=O)NCCCn1ccnc1`, the inhibition turned out to be 48.6%. On to `CCCCc1ccc(S(=O)(=O)N2CCC3(CC2)OCCO3)cc1`, for which the inhibition was found to be 16.7%. For `CCOC(=O)C1=CCN(S(=O)(=O)c2ccccc2Br)C1c1ccccc1` (stereo not drawn), the inhibition is 35.1%. Regarding `CCOC(=O)c1cnc(-c2ccccc2)nc1Oc1ccc(OC)cc1`, the inhibition was 99.5%. Consider `O=C(Nc1cccc(C(F)(F)F)c1)C1Cc2c(-c3cccc(F)c3)ccnc2O1` (stereo not drawn), for which the inhibition came to 18.4%. As for `Cc1cc(C)n2c(Nc3ccc4c(c3)OCCO4)c(-c3ccccn3)nc2n1`, the inhibition stood at 6.1%.

Consider `CCC1=C(OC(=O)N(CC)CC)N2C(=O)OC(=NCCOC)[C@]2(Cc2ccccc2)[C@H]2C1=CC[C@H]1C(=O)N(CC(=O)OC)C(=O)[C@H]12`, for which the inhibition was determined as 56.3%. `CCOCCCNC(=O)C(c1ccc(C)cc1)N(Cc1cccs1)C(=O)c1ccccc1O` (stereo not drawn): the inhibition came out at 24.4%.

On to `Cn1c(SCc2nc3ccccc3s2)nnc1-c1cccs1`, for which the inhibition was 65.1%. Turning to `COc1ccc(C(=O)COC(=O)C(CCSC)NS(=O)(=O)c2ccc(Cl)cc2)cc1` (stereo not drawn), the inhibition is -2.36%.

For `CCN(CCCNC(=O)CNC(=O)c1nn(-c2ccc(OC)cc2OC)c(=O)c2ccccc12)c1cccc(C)c1`, the inhibition was 24.3%. With `O=C(c1ccccn1)N1CCN(S(=O)(=O)c2ccccc2)CC1`, the inhibition was 80.9%. As for `COC/C=C/C1=CC2=CC(=O)C(C)(OC(=O)c3cnc4ccccc4n3)C(=O)C2=CN1Cc1ccc(OC)cc1` (stereo not drawn), the figure is 66.7%; as for `CCN(Cc1ccncc1)C(=O)c1cc(COc2ccc(F)cc2F)on1`, 18.1%.

Regarding `O=C(COc1cc(Cl)c(Cl)cc1Cl)Nc1ccc([N+](=O)[O-])cc1Cl`, the inhibition was 38.3%. As for `CCOC(=O)Cc1ccc(NS(=O)(=O)c2ccc(SC)cc2)cc1`, the figure is 19.4%. In the case of `COc1ccc(C2CC(O)(c3ccccc3)Oc3cc(OC)ccc32)cc1` (stereo not drawn), the inhibition was determined as 7.29%. In the case of `O=C(c1ncn(Cc2ccccc2)c1C(=O)N1CCc2ccccc2C1)N1CCc2ccccc2C1`, the inhibition stood at 23%. Turning to `O=C(Nc1ccccc1N1CCOCC1)c1ccc(N2CCCC2=O)cc1`, the inhibition turned out to be 46.3%. For `COc1ccc(-c2csc(Nc3cccnc3)n2)cc1`, the inhibition is 47.6%.

Source of the values: PubChem BioAssay AID651650 (Sanford-Burnham Center for Chemical Genomics, 2012).
